Structures are written as SMILES. About 83,000 compounds went through this panel and 20% of them were active in at least one assay; those are over-represented in the sample as a whole.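 Negative percent growth values reflect cell death: -40 means 40% of the cells present at the start died, and -100 means all died.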 The source made the active and inactive calls.

This assay relates to OVCAR-4 ovarian. In words: NCI-60 one-dose screen, 48 h (100 = growth as untreated, 0 = no growth, -100 = all killed). As to conditions: 10 µM unless noted. The procedure:
Growth inhibition of the OVCAR-4 human tumor cell line is measured as a screen for anti-cancer activity. Cells are grown in 96 well plates and exposed to the test compound for 48 hours. Compounds are tested at a single concentration, which is 10^-5 M for most compounds. The reported endpoint is percent growth (GI% or GIPRCNT), where numbers from 0 - 100% represent growth inhibition, and numbers from -100% - 0 represent cell death. For example, a value of 40 represents 60% growth inhibition. A value of 0 means no net growth occurred over the course of the experiment. A value of -40 indicates 40% of cells at the beginning of the experiment died by the end of the experiment. A value of -100 means all cells are dead at the end of the experiment.
NCI-60 Human Tumor Cell Lines Screen was performed using the standard one-dose NCI protocol, which is described in more detail at https://dtp.cancer.gov/discovery_development/nci-60/default.htm.
Compounds with GIPRCNT values below 10 were considered active. Activity score was based on GIPRCNT using the following formula: […]
Score is 0 for GIPRCNT values of 100 or above, 50 for GIPRCNT values of 0, and 100 for GIPRCNT values of -100.
On to `CN1CCN(Cc2ccc(/C=N/Nc3ccnc4cc(Cl)ccc34)cc2)CC1`, for which the growth was 83% (inactive). Take `Cc1ccc(C)c(NC2=C(Cl)C(=O)c3nc(C)ccc3C2=O)c1`: the growth was -96% (active).

In the case of `CC(=O)c1cc(C(=O)N2c3ccccc3Sc3ccccc32)n2c1ccc1ccccc12`, the growth was 78.1% (inactive).

Regarding `O=C1C(N2CCN(c3ccccc3)CC2)=C(Cl)C(=O)c2ncccc21`, the growth was 66% (inactive). Next, `O=c1oc2ccc(-c3ccc(F)cc3F)cc2c(=O)n1-c1ccc(Br)cc1F`: 78.7% (inactive). The figure for `Clc1ccc2c(N/N=C/c3c[nH]c4ccccc34)ccnc2c1` is -61.2% (active); for `O=C1C(SCc2ccccc2)=C(Cl)CN1c1ccc(Cl)cc1` it is 103% (inactive); for `COc1ccc(-c2cnc(NC(=O)CCCCCCNC(=O)C(O)(O)C(F)(F)F)s2)cc1` it is -9.83% (active).

In the case of `CNC(=O)c1cc(-c2ccc(NC(=S)Nc3cccc(C(F)(F)F)c3)cc2)nc2cccnc12`, the growth was 96.6% (inactive). The figure for `O=[N+]([O-])c1ccc(NC(=S)NNC(=S)Nc2ccc(Br)cc2)cc1` is 98.2% (inactive); for `COc1ccc(C2C(C#N)=C(/N=C/c3ccc(Cl)cc3)Oc3c2sc2c(C)cccc32)cc1` (stereo not given) it is 76.5% (inactive); for `O=c1c2cc(-c3ccc(F)cc3F)ccc2n(O)c(=O)n1-c1cccc(C(F)(F)F)c1` it is 31.7% (inactive). The figure for `COc1ccc(/C=N/NC(=O)CSc2nc(-c3cnccn3)cc(-c3cccs3)c2C#N)cc1OC` is 97.6% (inactive); for `CCN(CC)S(=O)(=O)c1ccc(-c2nc(C(Cl)Cl)nc3cc(-c4ccc(F)cc4)nn23)cc1` it is 45.2% (inactive). With `CC(C)(C)OC(=O)Nc1ccc(-c2cccc(Oc3ccc4nnc(Cl)n4n3)c2)cc1`, the growth is 63.7% (inactive). The figure for `CCOC(=O)c1cccnc1Nc1ccc(NC(=O)Nc2ccc(Cl)c(C(F)(F)F)c2)cc1` is 42.8% (inactive); for `COc1ccc(OC)c(CCn2cncc2-c2c[nH]c3ccc(Cl)cc23)c1` it is 16.2% (inactive); for `CCOC(=O)c1c(NCC(=O)Nc2cccc([N+](=O)[O-])c2)sc(C(C)=O)c1C` it is 4.88% (active). The figure for `CCOC(=O)C1=C(C)NC(C)=C(C(=O)OC(C)C)C1c1cccc(C#N)c1` (stereo not given) is 104% (inactive). The figure for `Cc1ccc2c(n1)C(=O)C(Cl)=C(Nc1cccc(C(F)(F)F)c1)C2=O` is -97.8% (active). As for `Brc1ccc(-c2cc(-c3ccc4c(c3)OC=CO4)n[nH]2)s1`, the growth is 88% (inactive). As to `COc1cc(-c2nc(-c3ccccc3)[nH]c2-c2ccnc(NCCCNS(=O)(=O)c3cccc(F)c3)n2)ccc1F`, the growth was 104% (inactive). Take `Cc1ccc(N2CCN(C3=C(Cl)C(=O)c4ncccc4C3=O)CC2)cc1`: the growth was 48.3% (inactive). Next, `O=C(CSc1nnc(-c2ccc(Cl)cc2)n1-c1ccccc1)Nc1cccc(F)c1`: -46.4% (active); `O=C1c2ccccc2C23C(=C(c4cncnc4)c4ccccc42)CCCN13` (stereo not given): 93.3% (inactive). On to `CC(C)Sc1nc(-c2ccccc2)c(C#N)c(N2CCOCC2)n1`, for which the growth is 2.36% (active). The figure for `O=C1/C(=C/C=C/c2ccco2)SC(=S)N1Cc1ccccc1` is 95.1% (inactive); for `C/C(=N/N)c1nnn(-c2ccc(Br)cc2)c1C` it is 110% (inactive); for `Cc1ccc2c(n1)C(=O)C(Cl)=C(Nc1cccc(C)c1C)C2=O` it is -97.6% (active). The figure for `Brc1cc(-c2cc(-c3ccc4c(c3)OC=CO4)[nH]n2)cs1` is 97% (inactive). `CC[C@]12C=CCN3CC[C@@]4(c5ccc(OC)cc5N(C)[C@H]4[C@@](O)(C(=O)OC)[C@@H]1OC(=O)CCN1CCc4ccccc4C1)[C@@H]32`: the growth is 91.2% (inactive). The figure for `CC(Nc1c(C#N)cnc2ccc(-c3cncc(O)c3)cc12)c1ccccc1` (stereo not given) is -17.5% (active). The figure for `O=C1[C@@H]2Cc3c([nH]c4ccccc34)[C@@H](c3ccc(Cl)cc3)N2C(=O)CN1C1CCN(Cc2ccccc2)CC1` is 49.1% (inactive); for `O=S(=O)(NCCCNc1nccc(-c2[nH]c(-c3ccccc3)nc2-c2ccc(F)c(O)c2)n1)c1ccccc1` it is 118% (inactive). On to `CCc1cc(O)ccc1Nc1cc(-c2ccc(-n3cccn3)cc2)[nH]n1`, for which the growth was 49% (inactive). Turning to `CC1=C(C)C(=O)C(Nc2ccc3c(c2)OCO3)=C(Br)C1=O`, the growth is 60.3% (inactive). Next, `CN(C)c1ccc(-c2cc(-c3c[nH]c4ccccc34)nc(N)c2C#N)cc1`: 69.5% (inactive); `C#CCn1cc(/C=N/Nc2nc(-c3ccc(Br)cc3)cs2)c2ccccc21`: 107% (inactive). Next, `COc1ccc2c(c1)c(-c1nnc(N)nc1-c1c[nH]c3ccc(F)cc13)cn2C`: 86.3% (inactive); `O=C(CCCCCCNC(=O)C(O)(O)C(F)(F)F)Nc1ccc(Cl)cc1`: 47.4% (inactive).
